Source: PubChem (several laboratories)
CCHF vOTU inh-1: CCHFV vOTU protease inhibitors, primary screen, biochemical, Pep-AMC substrate, fluorescence | 0.55% of 370,000 active | Crimean-Congo hemorrhagic fever virus L polyprotein viral ovarian tumor (vOTU) protease … | inhibition, % at 11.5 µM | AID 651958, 2012; further: 0% = vehicle wells with enzyme and 100% = no enzyme wells
BJeLR lethal: MLPCN primary cell-based screen for lethality selective to Ras in HRASV12 cells | BJeLR (HRASV12) viability, CellTiter-Glo ATP luminescence, 48 h | 0.17% of 300,000 active | inhibition, % (concentration not given with the values); in the data active means inhibition above about 50%
3CLpro inhibitor: SARS-CoV 3CLpro protease inhibitors, primary screen, biochemical, quenched FRET; recombinant SARS-CoV 3CLpro, quenched FRET peptide cleavage; 0.14% of 290,000 active; AID 1706, 2009; inhibition, % at 6 µM; in the data active means inhibition above about 12%
DUSP3 inh: VHR1 phosphatase inhibitors, primary screen, biochemical, absorbance, uHTS; recombinant VHR phosphatase, pNPP absorbance; inhibition, % at 13.3 µM; 0.52% of 290,000 active; AID 1654, 2009; in the data active means inhibition above about 50%
Target sequence (P51452 whole entry, looked up): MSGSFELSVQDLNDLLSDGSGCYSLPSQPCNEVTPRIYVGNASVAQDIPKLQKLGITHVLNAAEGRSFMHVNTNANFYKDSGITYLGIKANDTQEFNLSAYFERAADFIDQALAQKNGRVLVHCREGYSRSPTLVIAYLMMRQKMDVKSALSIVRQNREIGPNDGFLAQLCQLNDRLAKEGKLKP
MazEF act: activators of E. coli MazEF toxin-antitoxin RNase, primary screen, biochemical, fluorescence, uHTS | FAM/BHQ RNA-DNA oligo cleavage fluorescence, 5 h | 0.32% of 350,000 active | Endoribonuclease toxin MazF (Escherichia coli (strain K12)), P0AE70 | activation, % at 20 µM | AID 504720, 2011; in the data active means activation above about 50%
Target sequence (P0AE70 whole entry, looked up): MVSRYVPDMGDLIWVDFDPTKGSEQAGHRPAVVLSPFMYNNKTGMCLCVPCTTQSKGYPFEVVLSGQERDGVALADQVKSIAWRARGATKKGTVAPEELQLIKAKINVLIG
CCHF vOTU inh-2: CCHFV vOTU protease inhibitors, confirmation, biochemical, Pep-AMC substrate, fluorescence; shares compounds with CCHF vOTU inh-1; Recombinant CCHFV vOTU; inhibition, % at 11.5 µM; 17% of 1,900 active; AID 686976, 2013
An asterisk follows results filed as active; . = no result given. Most compounds without a hit are left out; they make up all but 1.4% or so of the library. Unless noted, no stated cut-off is given here; in the data, active means inhibition above about 30%; inactive means the rest.

SMILES	CCHF vOTU inh-1	BJeLR lethal	3CLpro inhibitor	DUSP3 inh	MazEF act	CCHF vOTU inh-2
COc1ccc(-n2c(SCC(=O)Nc3ccccc3-c3ccccc3)nnc2-c2ccccc2)cc1	9	.	.	.	.	.
COc1ccc(NC(=O)c2sc(=O)n(Cc3ccc(F)c(Cl)c3)c2C)cc1OC	31*	.	.	.	.	-14
O=C(NCCN1CCCCC1)Nc1ccc(F)cc1	-8	-8	-1	18	-3	.
CC1=C(C(=O)N(C(C)C)C(C)C)CC(CC(=O)NC(c2ccccc2)c2ccccc2)C(=O)N1Cc1ccc(C(C)(C)C)cc1 (stereo not drawn)	35*	.	.	.	.	4
CC(C)C[C@@H](CN1CCC[C@@H]1CN1C(=S)NC[C@@H]1Cc1ccccc1)N1C[C@H](Cc2ccc(O)cc2)N(CC2CCCCC2)C1=S	30*	.	.	.	.	-12
C=CCn1c(O)c(C(CC)=Nc2ccc(N(C)C)cc2)c(=O)[nH]c1=O	38*	3	2	1	6	-21
CCc1nc2c(OCC3CCCCC3)cccn2c1N(C)C(=O)c1ccccc1F	31*	.	.	.	.	-6
CCCc1cc(-c2ccc(O)c(OCC)c2)c(C#N)c(N)n1	39*	-4	3	-1	2	4
O=C(CCc1ccccc1-c1ccccc1CCNC(=O)c1cccc(F)c1)NCc1ccccc1	-1	.	.	.	.	.
O=c1[nH]c(=O)n(Cc2ccccc2)c(O)c1/C=C1\C=Nc2ccccc21	13	1	2	14	-94	.
CN(C1=C(NC(=O)c2ccc(Cl)cc2)C(=O)c2ccccc2C1=O)c1ccccc1	45*	-8	2	-21	5	14
COc1ccc(C(C[N+](=O)[O-])c2c(C)[nH]n(-c3ccccc3)c2=O)cc1 (stereo not drawn)	100*	23	-2	.	9	31*
CCN(CC)C(=O)CC[C@H]1CC[C@]2(CCCN(Cc3ccccc3)C2)O1	-3	.	.	.	.	.
Cc1ccc(S(=O)c2ccc([N+](=O)[O-])c3nonc23)cc1 (stereo not drawn)	32*	.	.	.	375*	18
Cc1ccc(S(=O)(=O)c2nnn3c2nc(Nc2cccc(C)c2)c2ccccc23)cc1	-2	-15	3	0	15	.
CCOc1ccc(-n2c(SCc3nc4ccccc4[nH]3)nnc2-c2cccc(Cl)c2)cc1	9	.	.	.	.	.
C=CC[C@@H](CC(=O)N(CCO)Cc1ccccc1)C(=O)N[C@@H](COC(=O)[C@H](CC=C)CC(=O)OC(C)(C)C)Cc1c[nH]c2ccccc12	39*	.	.	.	-5	15
O=c1[nH]c(CN2CCc3ccccc3C2)nc2ccccc12	44*	-6	4	7	-2	12
COC[C@H]1CCCN1c1cccc2c1S(=O)(=O)N1CC[C@@H](C1)O2	-5	.	.	.	.	.
Nc1cccc2cc(S(=O)(=O)O)ccc12	32*	.	.	.	3	37*
Cc1noc(NS(=O)(=O)c2ccc(NS(=O)(=O)c3ccc(Cl)cc3)cc2)c1C	1	.	.	.	0	.
COc1c(C)cccc1C(=O)NC(=S)Nc1ccccc1N1CCCC1	50*	6	3	14	-8	23
COc1ccc(CNC(=O)c2ccc(-c3ccccc3)cc2)cc1	8	0	-2	10	-6	.
S=C(NCCN1CCOCC1)Nc1ccc(Cl)cc1Cl	8	-4	9	-7	4	.
Cc1cc[n+](-c2[nH]c(=O)sc2/C=N/N=C(\[O-])c2ccncc2)cc1	31*	-10	-3	22	-6	-18
SMILES	CCHF vOTU inh-1	BJeLR lethal	3CLpro inhibitor	DUSP3 inh	MazEF act	CCHF vOTU inh-2
Cc1cccc(-c2nnn3c2nc(NCCc2ccc(S(N)(=O)=O)cc2)c2ccccc23)c1	5	2	-2	16	5	.
COc1ccc(/C=C2/C(=O)N(c3ccccc3)N=C2C)cc1	.	4	.	.	3	.
O=C(c1cccs1)N1C[C@H](O)[C@@H](n2cc(C3CC3)nn2)C[C@@H]1c1ccccc1	30*	.	.	.	-10	-22
CCCCCCc1nc(C(N)=O)c2[nH]c(=O)n(-c3ccc(OC)cc3OC)c2n1	30*	-10	4	-3	1	2
CCOc1ccc(NC(=NCc2ccc3c(c2)OCO3)SC2CC(=O)N(c3ccc(C(=O)O)cc3)C2=O)cc1 (stereo not drawn)	30*	6	9	12	-3	7
Cc1cccc(C)c1NC(=O)[C@H]1CC(=O)O[C@@H]1c1ccccc1	-1	.	.	.	.	.
COC(=O)[C@]12C[C@H](CC(=O)NCC34CC5CC(CC(C5)C3)C4)C(=O)N(Cc3ccc(Cl)cc3Cl)C1=C[C@H](C1CCCC1)O[C@@H]2C	8	.	.	.	.	.
C[C@@H]1C[C@H]2O[C@@H]2/C=C\C=C\C(=O)Cc2cc(O)cc(O)c2C(=O)O1	-7	.	.	.	.	.
O=C(Nc1ccc(S(=O)(=O)Nc2nccs2)cc1)/C(=C/c1ccccc1Cl)NC(=O)c1ccccc1	32*	15	4	13	1	-16
CC1(C(=O)NCc2cccc(C(F)(F)F)c2)CCN1CCc1ccccc1 (stereo not drawn)	31*	.	.	.	.	3
C[C@@H](CO)N(CCc1cn(Cc2ccccc2)nn1)S(=O)(=O)c1ccccc1Br	-5	.	.	.	.	.
COC1=CC(=O)c2c(ccc3ncnc(N)c23)C1=O	110*	.	.	.	11	108*
C=CC[C@@H](Cc1ccc(F)cc1)C(=O)OC[C@H]1CCCN1C(=O)[C@@H](CC=C)CC(=O)N(CCO)Cc1ccccc1	31*	.	.	.	2	5
COc1ccc(NC(=O)CN(C)C(=O)c2cccc3ccccc23)cc1	1	-5	.	.	-7	.
CCn1c(SCC(=O)Nc2ccc(Cl)cc2)nnc1C1CC1	-3	-9	0	4	2	.
Cc1c(C)n(Cc2ccc(-c3ccccc3C(=O)O)cc2)c2ccc(C(=O)N[C@@H](C)c3ccc([N+](=O)[O-])cc3)cc12	42*	.	.	.	.	9
CCn1c(C)cc(/C=C2/NC(=O)N(CC(=O)Nc3cccc(C)c3)C2=O)c1C	31*	0	2	16	2	3
